# According to PubChem BioAssay AID651814 (National Center for Advancing Translational Sciences (NCATS), 2012):
# Screen size: about 2,100 compounds; about 590 (28%) were called active. Inconclusive results (about 42%) are left out. Some of the results follow. Unmarked numbers belong to inactive results. Calls come from the whole dose curve; as a rule, active = well fitted inhibition curve with a large enough effect; inconclusive = small, poorly fitted or top-dose-only effect; inactive = flat fitted curve, though single readings scatter.
# Target: DNA dC->dU-editing enzyme APOBEC-3F (Homo sapiens) (UniProt Q8IUX4)
# Sequence (Q8IUX4 whole entry, looked up): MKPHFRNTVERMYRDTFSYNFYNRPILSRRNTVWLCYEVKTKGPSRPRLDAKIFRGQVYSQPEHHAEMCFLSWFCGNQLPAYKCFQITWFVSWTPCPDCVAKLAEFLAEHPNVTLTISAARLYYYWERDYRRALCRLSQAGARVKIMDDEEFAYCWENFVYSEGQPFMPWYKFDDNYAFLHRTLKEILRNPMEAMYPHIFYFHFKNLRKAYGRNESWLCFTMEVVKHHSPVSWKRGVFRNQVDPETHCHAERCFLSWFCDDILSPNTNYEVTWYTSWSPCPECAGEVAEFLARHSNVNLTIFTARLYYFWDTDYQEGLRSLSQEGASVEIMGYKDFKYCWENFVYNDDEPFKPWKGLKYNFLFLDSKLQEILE
# Assay: qHTS for inhibitors of Vif-A3F interactions: Cherry picks; note: nearly all actives have a fitted effect of over 70% in size;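 for max response: % of control where 0% means no effect; active compounds raise eYFP fluorescence by blocking Vif-driven A3F loss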
# Settings: HeLa A3F-eYFP + Vif (tagged APOBEC3F with the HIV-1 protein that degrades it), eYFP fluorescence, 24 h
# Excerpt: The recent discovery and characterization of host restriction factors, which provide a potent defense to invading retroviruses, has provided new targets for antiviral drug development. APOBEC3G (A3G) and APOBEC3F (A3F) are potent cytidine deaminases that block HIV-1 replication; HIV-1 expresses the Vif protein, which counteracts A3G and A3F by binding to them and inducing their proteasomal degradation. The Vif-A3G and Vif-A3F interactions provide two potential targets for development of small molecules which can interfere with the ability of Vif to degrade A3G or A3F. […] To identify inhibitors that can interfere with Vif mediated degradation of A3G and A3F, we have developed Hela cell lines that stably express A3G or A3F tagged with eYFP at the C-terminal end (A3G-eYFP or A3F-eYFP, respectively) and Vif. In the absence of an inhibitor, Vif induces degradation of A3G-eYFP and A3F-eYFP, and the cells are not fluorescent. In the presence of an inhibitor, it is expected that Vif will be unable to degrade A3G-eYFP and/or A3F-eYFP, resulting in an increase in yellow fluorescence. In this assay, Vif A3F was screened against the cherry picks ordered from the MLSMR. NIH Chemical Genomics Center [NCGC] NIH Molecular Libraries Probe Centers Network [MLPCN] MLPCN Grant: MH093245 Assay Submitter (PI): Vinay Pathak, National Cancer Institute
# A3F-Vif cells were harvested from T225 flask and resuspended in phenol free OPTI-MEM medium with 5% FBS. Then 5 uL of 140,000 cells/mL resuspended cells was dispensed into each well of low base Aurora COC 1,536-well plates (black walled, clear bottom) using a Multidrop Combi dispenser. After overnight culture at 37 deg C with 5% CO2, a total of 23 nL of compounds at 5 selected concentrations from the NPC or positive control (2 mM stock of MG132) in DMSO was transferred to each well of the assay plate using a pintool (Kalypsys, San Diego, CA), and the plates were further incubated at 37 deg C with 5% CO2 for 24 hours. After that, the plates were measured on Acumen Explorer (TTP Lab Tech). The fluorescence was detected by 488 nm/Ex and […].
# Potency is the fitted concentration of half-maximal effect.
Structure (SMILES),Potency,max response [%]
CCc1nnc(NC(=O)CSc2nnc(-c3ccccc3O)n2-c2ccc(C)cc2C)s1,,-23.9
Cc1cc(C)c2nccc(/C=C/c3ccc(N(C)C)cc3)c2c1,10.3 µM (active),
Cc1ccc(CNC(=O)c2cccc3c2C(=O)c2ccc(N4CCC(C)CC4)cc2S3(=O)=O)cc1,16.4 µM (active),
O=CNc1ccc2c3c(cccc13)-c1ccccc1-2,14 µM (active),
CC1=C/C(=C\C=C(C#N)C#N)N(C)c2ccccc21,2.31 µM (active),
COc1cccc(N2CC(O)=C(c3nc4ccccc4s3)C2=N)c1,5.59 µM (active),
N#CC(C(=S)Nc1ccccc1)c1nc2ccccc2[nH]1 (centres undefined),,-16.9
N#Cc1cccc(NC(=O)CSc2ccc3c4c(cccc24)C(=O)c2ccccc2-3)c1,2.31 µM (active),
CCC(C)n1c(NC(=O)c2ccccc2)c(C#N)c2nc3ccccc3nc21 (centres undefined),16.4 µM (active),
COc1ccc2nc3ccccc3nc2c1NC(=O)c1ccc(Br)cc1,18.4 µM (active),
Cc1ccc(N2C(=O)CS/C2=C(\C(Cl)=C(Cl)Cl)[N+](=O)[O-])cc1,,2.65
CCNc1cc(N2CCN(C3CCCCC3)CC2)c2noc3c2c1C(=O)c1ccccc1-3,18.4 µM (active),
CCN(CC)c1nc(C=Cc2ccc(N(C)C)cc2)c2nccnc2n1,1.84 µM (active),
O=C(NC(=S)Nc1ccccc1N1CCCCC1)c1ccccc1,,-2.38
CCOC(=O)c1cnc(-n2nc(C)cc2C)nc1NNc1nc(-c2ccccc2)cc(-c2ccccc2)n1,,6.49
O=c1[nH]c2ccccc2n2c(C(F)(F)F)nnc12,,-23.2
O=C(NCc1ccco1)C1Cc2c(-c3cccc(F)c3)ccnc2O1 (centres undefined),,-27.2
COc1ccc(OC)c(NC(=O)Cn2c(=O)n(-c3ccc(Cl)cc3)c(=O)c3c(C)c(C)sc32)c1,20.6 µM (active),
Cc1cc(-c2ccccc2)nc(N/N=C/c2ccccc2F)n1,,-4.11
O=C(O)c1cccc(-c2ccc(/C=N/Nc3ccc([N+](=O)[O-])cc3)o2)c1,18.4 µM (active),
CC(C)Cn1c(N)c(C(=O)COC(=O)c2ccc([N+](=O)[O-])o2)c(=O)n(C)c1=O,,3.32
O=S(=O)(Nc1nc2ccccc2nc1OCC(F)(F)F)c1cccs1,,-0.45
CCN(CC)c1ccc2c(c1)oc(=O)c1c(Cl)cc(=O)oc12,20.6 µM (active),

Structure (SMILES),Potency,max response [%]
N#Cc1c(-c2ccc(F)cc2)c(-c2ccc(F)cc2)nn(CCO)c1=O,7.04 µM (active),
CCc1ccc2nc(SCC(=O)N3CC(=O)Nc4ccccc43)c(C#N)cc2c1,15.8 µM (active),
Cc1sc2ncnc(SCC(=O)NC(C)(C)C)c2c1C,,0.663
O=C(/C=C/c1cccs1)NCc1ccc2c(c1)OCO2,,1.53
O=S(=O)(Nc1nc2ccccc2nc1N1CCN(c2ccccn2)CC1)c1ccc(Cl)cc1,18.4 µM (active),
O=[N+]([O-])c1ccc(C2=NN(c3ccccc3)C(c3ccco3)C2)cc1 (centres undefined),1.25 µM (active),
COc1cc(/C=C2\SC(=S)N(Nc3ncc(C(F)(F)F)cc3Cl)C2=O)ccc1O,18.4 µM (active),
Cc1nc2c3cc(F)ccc3n(Cc3ccccc3)c2s1,4.98 µM (active),
CN(C)c1ccc(/C=C/c2ccnc3c(Cl)ccc(Cl)c23)cc1,6.51 µM (active),
CC(=O)Nc1cccc(-c2ccnc3c2CC(C)(C(=O)Nc2cccc(C(C)=O)c2)O3)c1 (centres undefined),,-22.1
CCN(CC)c1ccc(/C=C/C(=O)c2ccc(Br)cc2)cc1,,-4.77
COc1cc(N(C)C)c(OC)cc1/C=C/c1ccnc2ccccc12,20.6 µM (active),
CCOc1cc(C)nc(NCc2ccccc2)n1,,-21.9
O=C(O)CSc1c2ccccc2cc2ccccc12,,-4.37
COc1ccc2nc3ccccc3nc2c1NC(=O)c1ccc(Cl)cc1,16.4 µM (active),
CCCCN(C)CC(O)Cn1cc(/C=C/C(=O)c2cccs2)c2ccccc21 (centres undefined),20.6 µM (active),
Cc1cc(-n2c(C)cc(C(=O)CCl)c2C)no1,,-21.8
COc1ccc2c(c1)N(C)/C(=C/c1cccc[n+]1C)S2,7.04 µM (active),
NC(=O)C1CCN(c2nc3ccccc3nc2NS(=O)(=O)c2ccc(Br)cc2)CC1,,-0.959
Cc1cc(OCC(=O)Nc2nnc(C3CC3)s2)ccc1Cl,,2.35
COC(=O)c1cc(NC(=O)c2ccccc2)c(=O)oc1/C=C/Nc1ccc(Oc2ccccc2)cc1,,-22
CCOC(=O)c1ccc(/C=C2/C=C(c3ccccc3)N(c3ccc(Cl)c(C(=O)O)c3)C2=O)cc1,20.6 µM (active),
COCc1ccc(O)c2ncccc12,,1.62

Structure (SMILES),Potency,max response [%]
Clc1ccccc1C1CC(c2ccccc2)=Nc2ccccc2N1 (centres undefined),,-7.9
CCCN1C(=O)/C(=C/C=C2\N(CC)c3ccccc3C2(C)C)SC1=S,1.77 µM (active),
CCOC(=O)c1ccc(NC(=S)Nc2cccc(C)n2)cc1,,-6.7
COc1ccc(C(=O)C[n+]2cc(Br)cc3ccccc32)cc1,8.2 µM (active),
Nc1c(C(=O)c2ccccc2)sc2snc(SCC(=O)c3ccccc3)c12,17.7 µM (active),
CCN(CC)c1ccc(/C=C/c2cccc[n+]2C)c(OC)c1,3.14 µM (active),
Cc1cc(/C=C/c2ccnc3ccccc23)ccc1N(C)C,8.2 µM (active),
O=[N+]([O-])c1ccc(N2CCN(Cc3ccccc3)CC2)c2c1no[n+]2[O-],14 µM (active),
N#Cc1c(NC(=O)c2ccc([N+](=O)[O-])o2)sc2c1CCC2,,-22.4
COCCN1C(=O)/C(=C/c2ccc(N3CCCC3)cc2)SC1=S,4.61 µM (active),
COc1cc(N2CCCC2)c(OC)cc1/C=C(/C#N)c1ccc(F)cc1,20.6 µM (active),
CCCCCCc1cc2cc(-c3nnc(-c4ccccc4)o3)c(=O)oc2cc1O,3.96 µM (active),
CCn1c2ccccc2c2cc(NC(=O)CNCc3ccccc3OC)ccc21,,-24.7
COc1ccc2c(c1)c(/C=C/c1cc[n+](C)cc1)cn2C,2.23 µM (active),
O=C(O)CCCN1C(=O)/C(=C\C(Cl)=C\c2ccccc2)SC1=S,4.44 µM (active),
COc1ccc2nc3sc(C(=O)Nc4cc(Cl)c(OC)cc4OC)cc3cc2c1,,-28.2
C/C(=N/NC(N)=S)c1ccc(Br)s1,,1.12
COCCCN(C(C)=O)c1nc(-c2ccc(OC)cc2)cs1,,-29.1
COc1ccc(C(=O)NC2CCCc3ccccc32)cc1[N+](=O)[O-] (centres undefined),,-23.5
CCOC(=O)Nc1cc2c(c(N)n1)N=C(c1ccccc1)CN2,0.0259 µM (active),
Cn1nnc2c[n+](CC(=O)c3ccc(Cl)cc3)cc(Br)c21,17.7 µM (active),
COc1ccc(NC(=O)c2sc3nc(-c4ccc(OC)cc4)cc(C(F)(F)F)c3c2N)cc1,1.3 µM (active),
COc1ccc(S(=O)(=O)Nc2cc(Sc3ncn[nH]3)c(O)c3ccccc23)cc1,,-14.9

Structure (SMILES),Potency,max response [%]
CCNC(=S)N/N=C(\C)c1ccc(N2CCOCC2)cc1,,-0.726
Cc1ccc(N2C(=O)c3cccc4c(N5CCN(C)CC5)ccc(c34)C2=O)c2cccnc12,17.7 µM (active),
COc1ccc2cc(C(=O)C3CCCN(Cc4ccccn4)C3)ccc2c1 (centres undefined),,1.49
CCc1ccc2nc(N(CCCN(C)C)C(=O)c3ccc(S(=O)(=O)N(C)C4CCCCC4)cc3)sc2c1,,-4.66
O=C1CC(c2cc(Br)ccc2F)c2cc3c(cc2N1)CCC3 (centres undefined),,-29.3
COc1ccc(OC)c(NC(=O)Cn2cnc3onc(-c4ccc(Cl)cc4)c3c2=O)c1,,-18
CC(=O)Nc1ccc(S(=O)(=O)Nc2nc3ccccc3nc2Sc2nncn2C)cc1,,-12.8
CCCN1C(=O)C(Cc2nc3ccccc3c(=O)n2CC)c2cc(Br)ccc21 (centres undefined),,-0.982
CN(C)c1ccc(/C=C/c2nc3ccccc3c(=O)n2CCO)cc1,20.6 µM (active),
COc1ccc(Cn2c(C)nc3c(c2=O)c2nc4ccccc4nc2n3Cc2ccco2)cc1,14.6 µM (active),
CCOC(=O)c1c(C)sc(-c2c(-c3ccccc3)[nH]c3[nH]c(=O)[nH]c(=O)c23)c1O,,-22.6
Cc1cc(/C=C2\SC(=S)N(C)C2=O)c(C)n1-c1ccccc1O,20.6 µM (active),
O=C1CC(c2ccccc2)Cc2[nH]c(=O)c(-c3nc(-c4cccc(Cl)c4)cs3)cc21 (centres undefined),4.11 µM (active),
Cc1cc(C)nc(Nc2n[nH]c(COc3cccc4ccccc34)n2)n1,,-15.5
N#Cc1c(C(F)(F)F)cc(-c2ccccc2)nc1SCc1nc(N)nc(N2CCOCC2)n1,5.8 µM (active),
CN(C)c1ccc(/C=C2/C[N+](C)(C)C/C(=C/c3ccc(N(C)C)cc3)C2=O)cc1,2.59 µM (active),
COc1cc(NC(=O)c2ccco2)c(C(=O)OCC(=O)c2c[nH]c3ccccc23)cc1OC,,-11.7
O=C(NC(=S)Nc1ccc(-c2ccccc2)cc1)c1ccccc1,,1.35
O=C(NCc1cccc(F)c1)c1cccc2c1C(=O)c1ccc(N3CCCC3)cc1S2(=O)=O,14 µM (active),
NN=C1c2ccccc2C(=O)C1C(=O)C(c1ccccc1)c1ccccc1 (centres undefined),7.9 µM (active),
